# Screening results: PubChem BioAssay, The Scripps Research Institute Molecular Screening Center
# KLK7 zymogen act: activators of human kallikrein-7 zymogen. purified proKLK7, EDANS-DABCYL substrate fluorescence; 100% is mature enzyme control, 0% vehicle. P49862. actives 0.9% (n = 370,000). activation, % at 7 µM;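 active means activation above the mean of all tested compounds plus 3 SD, computed per campaign excluding outliers beyond control limits, cut at about 13% in these data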
# PLCb3 inh: PLC-beta3 (human) inhibition, primary screen. inhibition, % at 12.2 µM. Purified PLC-beta3, fluorogenic substrate, fluorescence. actives 0.18% (n = 370,000); in the data active means inhibition above about 11%;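 further: 0% = median of compound wells on plate and 100% = full blocker control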
# PLCg1 inh: blocks human PLC-gamma1 enzyme activity | actives 0.84% (n = 370,000) | P19174 | purified PLC-gamma1, fluorogenic substrate, fluorescence | inhibition, % at 12.2 µM
# ADAM17 inh: inhibitors of human ADAM17; inhibition, % at 6.95 µM; actives 0.83% (n = 370,000); recombinant ADAM17, EDANS/DABCYL FRET peptide cleavage; AID 720648;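 active means inhibition above the mean of compounds lying between control limits plus 3 SD, set per campaign, cut at about 8.5% in these data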;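 further: 0% = DMSO-only wells as the low control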
# ADAM10 inh: inhibitors of human ADAM10. O14672. recombinant ADAM10, EDANS/DABCYL FRET peptide cleavage, 3 h. inhibition, % at 7 µM. actives 0.62% (n = 370,000);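 active means inhibition above a per-campaign cutoff equal to the mean of compounds falling between control-based bounds plus 3 SD, cut at about 20% in these data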;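 further: 0% = DMSO wells while the 100% control is not disclosed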
# Target sequence (O14672 214-748 limits assumed): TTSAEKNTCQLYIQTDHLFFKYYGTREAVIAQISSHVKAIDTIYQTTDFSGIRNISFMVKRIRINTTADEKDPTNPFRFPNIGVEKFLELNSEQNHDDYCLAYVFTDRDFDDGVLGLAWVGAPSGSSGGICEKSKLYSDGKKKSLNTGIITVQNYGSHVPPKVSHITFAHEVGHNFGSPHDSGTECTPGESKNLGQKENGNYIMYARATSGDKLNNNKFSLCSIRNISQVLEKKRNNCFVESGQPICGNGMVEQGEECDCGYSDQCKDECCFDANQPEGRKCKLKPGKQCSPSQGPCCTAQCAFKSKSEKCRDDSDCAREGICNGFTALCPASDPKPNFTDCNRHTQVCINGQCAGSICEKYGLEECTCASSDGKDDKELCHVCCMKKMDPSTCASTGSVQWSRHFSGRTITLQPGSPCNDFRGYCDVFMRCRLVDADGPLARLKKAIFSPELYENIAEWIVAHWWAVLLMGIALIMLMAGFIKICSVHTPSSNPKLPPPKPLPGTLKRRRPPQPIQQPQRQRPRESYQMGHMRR
# ADAM10 ctr: counter-screen for ADAM17 exosite inhibitors: inhibitors of human ADAM10; AID 743256; shares compounds with ADAM17 inh; recombinant ADAM10, EDANS/DABCYL FRET peptide cleavage, 3 h; actives 47% (n = 2,900); inhibition, % at 6.95 µM;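 active means mean inhibition over the triplicate runs exceeds the activity threshold set in the earlier primary screen, cut at about 20% in these data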;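 further: 0% = DMSO wells and 100% = marimastat wells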
# ADAM17 confirm: human ADAM17 inhibition, confirmation; shares compounds with ADAM17 inh; recombinant ADAM17, EDANS/DABCYL QFRET peptide cleavage; inhibition, % at 6.95 µM; actives 65% (n = 2,900);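 active means mean inhibition across replicates above the hit cutoff set in the primary screen, cut at about 8.5% in these data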;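 further: 0% = DMSO wells and 100% = marimastat wells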
# PLCgamma1 ctr: inhibits human PLC-gamma1 in PLC-beta3 counter-screen; AID 743258; actives 3.1% (n = 3,300); inhibition, % at 12.3 µM; purified PLC-gamma1, fluorogenic substrate, fluorescence; shares compounds with PLCg1 inh
# PLCbeta3 conf: confirmation of human PLC-beta3 inhibitors; shares compounds with PLCg1 inh; purified PLC-beta3, fluorogenic substrate fluorescence; AID 743261; actives 1% (n = 3,300); inhibition, % at 12.3 µM; in the data active means inhibition above about 11%
# * marks the source's active call; other numbers are inactive results; nt = not tested or not shown. Hits are enriched below; roughly 2.9% of the tested compounds scored in any of these assays. Unless noted, no stated cut-off is given here; in the data, active means inhibition above about 9.5%; inactive means the rest.
SMILES,KLK7 zymogen act,PLCb3 inh,PLCg1 inh,ADAM17 inh,ADAM10 inh,PLCgamma1 ctr,PLCbeta3 conf,others
C[C@]12CCC(=O)C=C1CC[C@@H]1C2CC[C@]2(C)C(=O)CCC12 (stereo not given in full),0.6,3.5,13.7*,9.9*,-3.1,-3.7,-4.7,ADAM10 ctr=2.1;ADAM17 confirm=1.7
O=C1NCN(c2ccccc2)C12CCN(C(CCc1ccccc1)c1nnnn1C1CCCC1)CC2 (stereo not given),-0.2,7.5,11.1*,8.8*,8.2,-1.8,-0.3,ADAM10 ctr=9.0;ADAM17 confirm=9.4*
COC(=O)C12OCC34C(CC5C(C)=C(O)C(=O)CC5(C)C3C(O)C1O)OC(=O)C(OC(=O)/C=C(\C)C(C)C)C24 (stereo not given),-0.2,8.2,13.1*,5.4,8.0,-5.6,-1.7,
NS(=O)(=O)c1nc[nH]c1[N+](=O)[O-],0.3,-1.5,11.3*,0.6,-0.9,1.6,-4.8,
O=C1CN=C(c2ccccc2)c2c(sc3c2CCCC3)N1,0.0,-8.2,11.4*,-6.4,-6.7,9.3,-2.2,
O=c1[nH]c(=S)n(Cc2ccc(F)cc2)c(O)c1C=NCc1cccnc1,-0.6,0.4,10.9*,-4.0,-5.4,-1.2,0.1,
CC=C(CC)C1(CCC)C(=O)NC(=S)NC1=O,0.7,2.4,1.3,-0.8,4.4,nt,nt,
CN1C(=O)C[N+]([O-])=C(c2ccccc2)c2cc(Cl)ccc21,0.6,1.1,2.1,-0.7,-3.8,nt,nt,
COC(=O)C(O)(c1c(C)[nH]n(-c2ccccc2)c1=O)C(F)(F)F (stereo not given),1.2,6.5,9.2,6.5,0.7,nt,nt,
CCN1CCN(Cc2ccc(OC(F)(F)F)cc2)CC1,0.9,-3.8,0.9,1.4,0.9,nt,nt,
O=c1[nH]c2ccccc2c(=O)n1-c1ccc(Cl)cc1Cl,-2.9,11.2*,-0.1,-6.0,-10.6,-6.1,14.2*,
FC(F)(F)c1ccc(CNCCc2ccc3c(c2)OCO3)cc1,0.0,-3.6,10.9*,5.6,1.5,-2.4,1.0,
N#CC1c2ccccc2-n2nncc2CN1S(=O)(=O)c1cc(Cl)cc(Cl)c1 (stereo not given),-0.1,0.1,0.5,-0.4,-8.8,nt,nt,
O=C(c1cccs1)C1CN2CCC1CC2 (stereo not given),0.1,2.8,10.2*,4.2,0.6,-4.2,-0.9,
O=C(CCN1CC1)OCCOC(=O)CCN1CC1,-0.3,-4.4,0.0,-4.9,-14.3,nt,nt,
CC12CC[C@H]3[C@@H](CCC4(O)C[C@H](O)CCC34/C=N/NC(=O)c3ccccc3F)C1(O)CCC2C1=CC(=O)OC1 (stereo not given in full),0.4,7.6,13.0*,6.5,10.4,-9.3,-4.2,
O=C1NCN(c2ccccc2)C12CCN(C(c1ccccc1OC(F)(F)F)c1nnnn1C1CCCC1)CC2 (stereo not given),0.4,6.2,10.6*,4.7,2.1,-2.1,-4.7,
C[C@]12CC[C@@H](O)CC1=CCC1C2CC[C@@]2(C)C1C[C@@H](F)[C@@H]2O (stereo not given in full),0.3,-2.0,-0.1,-3.1,-2.5,nt,nt,
CN1CC(C(=O)c2cccs2)C(c2ccc(Cl)cc2)C1 (stereo not given),0.5,3.5,2.5,-1.5,6.8,nt,nt,
O=c1[nH]c(=O)n(Cc2ccco2)c(O)c1C=NCc1ccc2c(c1)OCO2,0.4,5.4,9.7*,9.3*,-50.9,-4.3,-3.3,ADAM10 ctr=10.0;ADAM17 confirm=3.5
COc1ccccc1OCCCn1cc(C(=O)C2CC2)c2ccccc21,-0.1,-8.4,-1.2,-0.2,5.7,nt,nt,
C[C@@H]1C(=O)O[C@H]2[C@H](O)[C@]34[C@@H]5OC(=O)[C@]3(OC3OC(=O)[C@H](O)C34[C@H](C(C)(C)C)[C@@H]5O)[C@@]12O (stereo not given in full),-0.1,-1.9,5.1,1.3,-8.9,nt,nt,
COc1ccccc1OCCCn1cc(C(C)=O)c2ccccc21,0.4,-3.0,12.7*,10.3*,5.2,-4.2,-7.7,ADAM10 ctr=-3.3;ADAM17 confirm=3.6
Cc1ccc(OC(=O)N(C)C[C@H]2OCc3cnnn3CCCC(=O)N([C@H](C)CO)C[C@H]2C)cc1,0.1,2.3,-1.3,4.0,1.8,nt,nt,
O=C(CCc1ccccc1)N1Cc2cc(-c3cccc(F)c3)ccc2-n2nncc2C1,-0.7,0.2,2.4,3.5,7.9,nt,nt,
SMILES,KLK7 zymogen act,PLCb3 inh,PLCg1 inh,ADAM17 inh,ADAM10 inh,PLCgamma1 ctr,PLCbeta3 conf,others
O=C1NC(=O)C(Cc2ccccc2)(Cc2ccccc2)C(=O)N1Cc1ccccc1,0.2,2.0,0.0,7.3,19.0,nt,nt,
CN(C)CC#CCC(O)(c1ccccc1)C1CCCC1 (stereo not given),0.2,12.8*,5.8,5.0,7.3,-7.8,-3.3,
COc1cc(C(c2c(C)[nH]n(-c3ccccc3)c2=O)c2c(C)[nH]n(-c3ccccc3)c2=O)cc(OC)c1OC,-0.3,-23.5,22.1*,3.3,9.9,2.3,0.4,
CN1CCC23c4c5ccc(O)c4O[C@@H]2[C@H](O)C=CC3C1C5 (stereo not given in full),-0.3,0.9,0.7,-1.7,-13.5,nt,nt,
Cc1ccc(OCCOc2cccc(C=C3C(=O)NC(=O)NC3=O)c2)cc1,-0.1,-3.1,11.3*,9.2*,9.8,-6.1,-2.2,ADAM10 ctr=-2.3;ADAM17 confirm=-1.4
O=C1NCN(c2ccccc2)C12CCN(C(CCc1ccccc1)c1nnnn1C1CCCCC1)CC2 (stereo not given),0.8,0.8,0.5,-1.7,-5.3,nt,nt,
Cc1[nH]c2ccccc2c1CN1CCCCC1,0.1,-30.6,-27.1,-6.7,-27.3,nt,nt,
CCN1CCN(Cc2cccnc2)CC1,0.3,1.9,9.7*,3.9,16.9,-6.0,-3.5,
CC12CC[C@H]3[C@@H](CCC4(O)C[C@H](O)CCC34/C=N/NC(=O)c3ccccc3O)C1(O)CCC2C1=CC(=O)OC1 (stereo not given in full),-0.1,-20.3,-4.4,-16.9,-44.9,nt,nt,
Cc1cccc(CS(=O)(=O)Cc2ccc(C(=O)N3CCC4(CC3)OCCO4)o2)c1,0.0,11.4*,13.8*,4.6,5.9,-5.6,-3.4,
O=C1CC(=O)N(Cc2ccccc2)C(=O)N1,-0.5,2.1,16.1*,-2.5,-2.0,-1.7,-1.6,
OC(CC#CCN1CCCCCC1)(c1ccccc1)C1CCCC1 (stereo not given),-0.1,-3.0,0.5,-1.4,2.8,nt,nt,
